The nature of assay [1]: qHTS assay to identify small molecule antagonists of the thyroid receptor (TR) signaling pathway (AID 743065). Also: nearly all actives have a fitted effect of over 55% in size. Also: potency is read from the fitted curve at half-maximal effect. As to activity, negative = inhibition: series mostly up to about 70 µM. The gist of the method:
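Antagonism measured as loss of luciferase signal in GH3 cells stably carrying a TRE-luciferase reporter, co-treated with compound and T3 (1 nM final) for 23.5 h at 37 C. Viability was read in the same well by CellTiter-Fluor.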
For orientation: Quantitative high-throughput screening tests each substance at several concentrations.

Assay [2] deals with thyroid hormone receptor (rat, GH3 cells). As to the kind of experiment: qHTS assay to identify small molecule agonists of the thyroid receptor (TR) signaling pathway (AID 743066; calls by dose curve).
Assay [3] can be described thus: qHTS assay to identify small molecule antagonists of the estrogen receptor alpha (ER-alpha) signaling pathway - cell viability counter screen (AID 743074; calls by dose curve;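 also: HEK293 cells carrying ER-alpha-UAS-bla reporter stimulated with 17beta-estradiol; nearly all actives have a fitted effect of over 45% in size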; also: potency is read from the fitted curve at half-maximal effect).
Assay [4] can be described thus: qHTS assay to identify small molecule antagonists of the estrogen receptor alpha (ER-alpha) signaling pathway using the BG1 cell line - cell viability counter screen (AID 743081).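 Also: compound given together with 17beta-estradiol as the ER stimulus; series mostly up to about 70 µM; nearly all actives have a fitted effect of over 45% in size.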
The target of a further assay is Aromatase (Homo sapiens) (UniProt P11511). As to the kind of experiment: qHTS assay to identify aromatase inhibitors (AID 743083). Also: nearly all actives have a fitted effect of over 55% in size. Also: potency is read from the fitted curve at half-maximal effect. As to activity, negative = inhibition: series mostly up to about 70 µM.
Sequence of Aromatase (Homo sapiens) (P11511 whole entry, looked up): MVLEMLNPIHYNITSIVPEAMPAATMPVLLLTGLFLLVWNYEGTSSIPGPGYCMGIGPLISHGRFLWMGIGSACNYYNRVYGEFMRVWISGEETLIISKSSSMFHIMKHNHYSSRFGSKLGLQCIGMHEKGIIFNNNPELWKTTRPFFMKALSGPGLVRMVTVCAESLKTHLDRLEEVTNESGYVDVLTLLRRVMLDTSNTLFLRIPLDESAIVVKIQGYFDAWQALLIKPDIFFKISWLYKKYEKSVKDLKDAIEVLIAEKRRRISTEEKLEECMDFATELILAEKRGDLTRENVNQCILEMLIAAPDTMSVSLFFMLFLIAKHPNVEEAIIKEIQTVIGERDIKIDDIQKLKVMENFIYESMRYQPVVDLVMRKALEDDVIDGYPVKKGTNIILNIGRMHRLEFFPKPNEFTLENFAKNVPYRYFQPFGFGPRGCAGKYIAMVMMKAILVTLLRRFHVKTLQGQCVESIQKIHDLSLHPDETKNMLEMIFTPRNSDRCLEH
Assay [5] in a line: qHTS assay to identify aromatase inhibitors - cell viability counter screen (AID 743084).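 Also: cells stimulated with testosterone during compound exposure; nearly all actives have a fitted effect of over 55% in size.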
Assay [6] addresses Aryl hydrocarbon receptor (Homo sapiens) (UniProt P35869). Nature of the assay: qHTS assay to identify small molecule that activate the aryl hydrocarbon receptor (AhR) signaling pathway (AID 743085). Also: nearly all actives have a fitted effect of over 15% in size. Also: potency is read from the fitted curve at half-maximal effect.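 As to activation: HG2L7.5c1 human HepG2 liver cells with stably integrated DRE-driven firefly reporter; series mostly up to about 70 µM.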 The gist of the method: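 Luminescence read-out: ONE-Glo reagent, 30 min at room temperature, in HG2L7.5c1 HepG2 reporter cells treated 24 h at 37C. Viability was measured beforehand by CellTiter-Fluor fluorescence after 30 min at 37C.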

Assay [7] is described as follows: qHTS assay to identify small molecule antagonists of the peroxisome proliferator-activated receptor gamma (PPARg) signaling pathway - cell viability counter screen (AID 743194). Also: nearly all actives have a fitted effect of over 55% in size. The gist of the method:
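Viability was measured as CellTiter-Glo luminescence in GeneBLAzer PPARg UAS-bla HEK293H cells. These cells had been exposed 17 h at 37 C to compounds together with rosiglitazone at 50 nM final, with the beta-lactamase readout taken in the same wells.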

Assay [8] in a line: qHTS assay for small molecule agonists of the antioxidant response element (ARE) signaling pathway - cell viability counter screen (AID 743203; calls by dose curve; also: nearly all actives have a fitted effect of over 55% in size). The gist of the method: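 ARE-bla HepG2 cells were plated, rested 5 h at 37C/5% CO2, then exposed to compounds in DMSO for 16 h. Viability was read as CellTiter-Glo luminescence after 30 min at room temperature, in the same wells as the ARE screen.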

A short description of assay [9]: qHTS assay for small molecule activators of the heat shock response signaling pathway - cell viability counter screen (AID 743209). Also: nearly all actives have a fitted effect of over 50% in size. The essentials: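 HSE-bla HeLa cells plated overnight, then exposed to Tox21 compounds (23 nL in DMSO) for 5 h at 37 C. After the bla reporter read, CellTiter-Glo was added in the same wells and luminescence read after 30 min at room temperature.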

Assay [10] can be described thus: qHTS assay for small molecule activators of the heat shock response signaling pathway (AID 743210; active = well fitted activation curve with a large enough effect in the signal ratio in the repeat runs, with a control signal flat, not every such curve was filed as active; the % refers to the signal ratio;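 also: HeLa cells with beta-lactamase reporter driven by heat shock elements; series mostly up to about 63 µM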). The gist of the method:
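HeLa HSE-bla cells, overnight plating; cpd in DMSO 5 h, 37 C; LiveBLAzer B/G FRET substrate 2.5 h RT; fluorescence intensity read.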

For assay [11], the target named is Estrogen receptor (Homo sapiens) (UniProt P03372). As to the kind of experiment: qHTS assay to identify small molecule antagonists of the estrogen receptor alpha (ER-alpha) signaling pathway (AID 743069; active = well fitted curve in the direction sought with a large enough effect in the signal ratio in the repeat runs, not every such curve was filed as active; the % refers to the signal ratio). The gist of the method: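 ER-alpha-UAS-bla GripTite HEK293 line; 2% charcoal-stripped FBS overnight; plated, 4 hr 37C/5% CO2; cpd in DMSO + 17beta-estradiol, 18 hr 37C; LiveBLAzer B/G FRET substrate 2 hr RT; fluorescence intensity.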
Sequence of Estrogen receptor (Homo sapiens) (P03372 whole entry, looked up): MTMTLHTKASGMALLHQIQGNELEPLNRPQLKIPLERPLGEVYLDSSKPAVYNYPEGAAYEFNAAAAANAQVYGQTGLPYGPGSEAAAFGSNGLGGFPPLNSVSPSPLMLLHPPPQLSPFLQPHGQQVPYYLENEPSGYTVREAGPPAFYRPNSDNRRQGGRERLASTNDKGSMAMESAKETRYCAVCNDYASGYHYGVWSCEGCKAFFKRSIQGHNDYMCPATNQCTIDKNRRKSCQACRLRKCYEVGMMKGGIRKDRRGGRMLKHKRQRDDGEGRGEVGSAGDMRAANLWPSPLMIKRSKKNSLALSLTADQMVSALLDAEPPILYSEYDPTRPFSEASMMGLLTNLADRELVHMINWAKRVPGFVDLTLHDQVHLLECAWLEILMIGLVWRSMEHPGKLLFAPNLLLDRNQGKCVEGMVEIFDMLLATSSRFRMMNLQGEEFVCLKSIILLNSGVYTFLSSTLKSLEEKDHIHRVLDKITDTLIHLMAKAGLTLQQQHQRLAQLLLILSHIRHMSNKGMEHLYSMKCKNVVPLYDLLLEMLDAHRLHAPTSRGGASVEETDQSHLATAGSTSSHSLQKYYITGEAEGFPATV

For assay [12] the target is unchanged. Nature of the assay: qHTS assay to identify small molecule agonists of the estrogen receptor alpha (ER-alpha) signaling pathway (AID 743075; calls by dose curve;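 also: HEK293 GripTite cells with ER-alpha and UAS-driven beta-lactamase reporter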).
For assay [13] the target is unchanged. As to the kind of experiment: qHTS assay to identify small molecule agonists of the estrogen receptor alpha (ER-alpha) signaling pathway using the BG1 cell line (AID 743079). Also: nearly all actives have a fitted effect of over 20% in size. Also: potency is read from the fitted curve at half-maximal effect.
The nature of assay [14]: qHTS assay to identify small molecule that activate the aryl hydrocarbon receptor (AhR) signaling pathway - cell viability counter screen (AID 743086). Also: series mostly up to about 70 µM; nearly all actives have a fitted effect of over 45% in size. The gist of the method: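 Cytotoxicity counter screen: CellTiter-Fluor signal (30 min, 37 C) in 4000 HepG2 cells/well carrying the DRE-luciferase reporter, following 24 h compound exposure at 37 C.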
The nature of assay [15]: qHTS assay for small molecule agonists of the antioxidant response element (ARE) signaling pathway (AID 743202; active = well fitted activation curve with a large enough effect in the signal ratio in the repeat runs, not every such curve was filed as active; the % refers to the signal ratio). The essentials: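 Quantitative high-throughput format in HepG2 cells bearing an integrated ARE-beta-lactamase reporter. Compound exposure lasted 16 h at 37 C, and fluorescence was read 2 h after adding LiveBLAzer B/G substrate at room temperature.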
Assay [16] deals with Peroxisome proliferator-activated receptor gamma (Homo sapiens) (UniProt P37231). Nature of the assay: qHTS assay to identify small molecule agonists of the peroxisome proliferator-activated receptor gamma (PPARg) signaling pathway (AID 743094; active = well fitted activation curve with a large enough effect in the signal ratio in the repeat runs, not every such curve was filed as active; the % refers to the signal ratio). The gist of the method:
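GeneBLAzer PPARg UAS-bla HEK293H cells were plated, rested 5 h, then exposed to compounds for 17 h at 37C. Beta-lactamase activity was read by LiveBLAzer B/G FRET substrate fluorescence after 1 h at room temperature.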

Assay [17] in a line: qHTS assay to identify small molecule antagonists of the estrogen receptor alpha (ER-alpha) signaling pathway using the BG1 cell line (AID 743080; calls by dose curve;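 also: BG1 cells stimulated with 17beta-estradiol alongside compound; series mostly up to about 70 µM; nearly all actives have a fitted effect of over 25% in size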). The gist of the method:
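BG1-Luc-4E2 cells (endogenous full-length ER-alpha, 4xERE luciferase) hormone-starved 5 days in charcoal-stripped FBS, plated 4,000/well for 24 h, then compound plus 17beta-estradiol for 21.5 h at 37 C; ONE-Glo luminescence read.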

Assay [18] has as its target Peroxisome proliferator-activated receptor gamma (Homo sapiens) (UniProt P37231). Nature of the assay: qHTS assay to identify small molecule antagonists of the peroxisome proliferator-activated receptor gamma (PPARg) signaling pathway (AID 743191; calls by dose curve; also: series mostly up to about 63 µM; nearly all actives have a fitted effect of over 30% in size). The gist of the method:
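Beta-lactamase reporter under UAS control in HEK293H PPARg-bla cells; compound treatment 17 h at 37C. Read-out: fluorescence intensity after 1 h room-temperature incubation with LiveBLAzer B/G FRET substrate.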

Records with an inconclusive call do not appear. A number with no mark means an inactive call. The source made the active and inactive calls. Unless noted, calls follow the shape of the dose curve; as a rule, active = well fitted curve in the direction sought with a large enough effect in the repeat runs; inconclusive = weak or mixed curves; inactive = no such curve, though single readings can be large; an effect the other way counts as inactive or inconclusive.
% is scaled to controls: 0 for no effect and ±100 for the full control effect.

Sequence of Aryl hydrocarbon receptor (Homo sapiens) (P35869 whole entry, looked up): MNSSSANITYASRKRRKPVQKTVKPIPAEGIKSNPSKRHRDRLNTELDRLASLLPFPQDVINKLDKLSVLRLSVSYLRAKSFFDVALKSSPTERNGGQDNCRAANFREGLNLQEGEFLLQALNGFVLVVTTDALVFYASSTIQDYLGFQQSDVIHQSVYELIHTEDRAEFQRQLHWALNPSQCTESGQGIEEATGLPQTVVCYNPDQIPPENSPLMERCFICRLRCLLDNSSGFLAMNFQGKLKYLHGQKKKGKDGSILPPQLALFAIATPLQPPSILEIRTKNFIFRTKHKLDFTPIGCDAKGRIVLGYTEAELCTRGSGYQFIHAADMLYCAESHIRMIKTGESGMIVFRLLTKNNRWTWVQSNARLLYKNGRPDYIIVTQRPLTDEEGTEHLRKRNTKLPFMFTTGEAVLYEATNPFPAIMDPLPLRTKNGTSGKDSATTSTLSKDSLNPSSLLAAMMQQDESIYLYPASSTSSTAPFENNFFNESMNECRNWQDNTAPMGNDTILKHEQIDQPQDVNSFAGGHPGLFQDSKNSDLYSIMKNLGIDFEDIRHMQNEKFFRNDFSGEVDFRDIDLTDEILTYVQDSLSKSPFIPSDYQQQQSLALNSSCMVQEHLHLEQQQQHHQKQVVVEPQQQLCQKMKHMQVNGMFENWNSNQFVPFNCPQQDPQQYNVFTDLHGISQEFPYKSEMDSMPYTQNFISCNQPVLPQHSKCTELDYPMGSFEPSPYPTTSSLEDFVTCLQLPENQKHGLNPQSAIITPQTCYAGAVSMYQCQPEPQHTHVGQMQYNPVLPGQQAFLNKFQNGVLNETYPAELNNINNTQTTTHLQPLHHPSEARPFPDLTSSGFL
Sequence of Peroxisome proliferator-activated receptor gamma (Homo sapiens) (P37231 whole entry, looked up): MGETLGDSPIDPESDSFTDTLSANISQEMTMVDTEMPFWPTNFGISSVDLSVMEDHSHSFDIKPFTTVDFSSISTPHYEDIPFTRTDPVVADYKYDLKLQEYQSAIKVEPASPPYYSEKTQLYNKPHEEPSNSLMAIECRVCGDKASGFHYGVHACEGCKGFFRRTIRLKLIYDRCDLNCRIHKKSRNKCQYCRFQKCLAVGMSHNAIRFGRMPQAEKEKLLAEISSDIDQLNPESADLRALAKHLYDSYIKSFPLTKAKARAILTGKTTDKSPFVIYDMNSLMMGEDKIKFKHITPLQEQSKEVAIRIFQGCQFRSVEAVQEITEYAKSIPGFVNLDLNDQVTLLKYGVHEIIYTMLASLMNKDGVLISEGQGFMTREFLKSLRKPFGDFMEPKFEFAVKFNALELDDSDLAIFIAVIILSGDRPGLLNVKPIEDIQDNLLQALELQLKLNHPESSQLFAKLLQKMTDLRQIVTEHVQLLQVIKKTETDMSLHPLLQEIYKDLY

Turning to `Cc1ccc2nc(N)[nH]c(=O)c2c1Sc1ccncc1`, the Potency in assay [1] is 8.41 µM (active); in assay [3], 3.01 µM (active); with Aromatase (Homo sapiens) it was 9.44 µM (active); in assay [6], 13.3 µM (active). Moreover, the Potency result in assay [2], in assay [4], in assay [5], in assay [7], in [8] and in [9] was “inactive” in each case. Further, the Potency result in [10] is “inactive”.
For the compound `COC(OC)OC`, the Potency result in assay [1], in assay [2], in assay [11], in assay [12], in assay [13] and in assay [4] was “inactive” each time. For the same compound, the Potency entry (in the assay with Aromatase (Homo sapiens); in [5]; in assay [6]; in assay [14]; in [7]; in [15]) was “inactive” throughout. For the same compound, the Potency result in assay [8], in assay [9] and in [10] was “inactive” in each case.
Take `O=C(c1ccccc1)C1CCC1`: the Potency result in assay [1], in assay [2], in assay [11], in [3], in assay [12] and in assay [13] was “inactive” in each case. The Potency entry (in [4]; with Aromatase (Homo sapiens); in [5]; in assay [6]; in assay [14]; in assay [7]) was “inactive” in each case. Besides, the Potency result in assay [15], in [8] and in assay [9] was “inactive” each time. Also, the compound was called inactive in assay [16].
With `CCC(C)(C)C(=O)O`, the Potency result in assay [1], in assay [2], in assay [11], in [3], in assay [12] and in assay [17] was “inactive” throughout. The Potency entry (in assay [4]; with Aromatase (Homo sapiens); in assay [5]; in assay [6]; in assay [14]; in assay [18]) was “inactive” each time. For the same compound, the Potency entry in assay [7], in assay [15], in [8] and in [9] was “inactive” in each case. In addition, in assay [16], the compound was called inactive.
For the compound `CC1=CC[C@@H]2C[C@H]1C2(C)C`, the Potency entry (in assay [1]; in assay [13]; in assay [4]; in the assay with Aromatase (Homo sapiens); in assay [5]; in assay [14]) was “inactive” throughout. In addition, the activation was 0.116% [at 18 µM] in assay [2], -0.944% [at 14.9 µM] in assay [12] and -11.5% [at 18.1 µM] in assay [15]. For the same compound, the activity, negative = inhibition in assay [11] is 12.8% [at 15 µM]. Further, the activity, negative = cytotoxicity in assay [3] is -16.5% [at 15 µM]. Further, the result in assay [16] was inactive. Also, the activity change, negative = cytotoxicity in assay [7] is -33.5% [at 13.2 µM]; in [9], -3.23% [at 13.2 µM]. For the same compound, in assay [8], the viability change, negative = cytotoxic was -20.1% [at 18.1 µM].
Consider `O=C(NS(=O)(=O)/C=C/c1ccccc1)c1ccc(F)cc1Cl`, for which the Potency entry (in assay [1]; in assay [2]; in [3]; in [12]; in assay [4]; with Aromatase (Homo sapiens)) was “inactive” throughout. For the same compound, the Potency result in assay [5], in assay [6], in assay [14], in assay [7], in assay [8] and in [9] was “inactive” throughout.
Turning to `CCc1ccc(C)cc1`, the Potency result (in assay [1]; in [2]; in [3]; in [4]; with Aromatase (Homo sapiens); in assay [5]) was “inactive” each time. In addition, the Potency entry in [6], in assay [14], in [18], in assay [7], in assay [8] and in assay [9] was “inactive” in each case. Also, in assay [16], the outcome was inactive.
In the case of `CC(C)C(O)C(C)(C)CO` (centres undefined), the Potency entry in assay [1], in assay [2], in assay [11], in assay [3], in [12] and in [13] was “inactive” each time. Further, the Potency result (in assay [4]; in the assay with Aromatase (Homo sapiens); in [5]; in assay [6]; in assay [14]; in assay [7]) was “inactive” each time. Also, the Potency result in assay [15], in [8], in assay [9] and in assay [10] was “inactive” in each case. In addition, the compound was called inactive in [16].
As for `CCN(CC)c1cccc(O)c1`, the Potency entry (in assay [1]; in assay [2]; in assay [3]; in [4]; in the assay with Aromatase (Homo sapiens); in assay [5]) was “inactive” throughout. Further, the Potency entry in [14], in [7], in assay [8], in [9] and in [10] was “inactive” throughout. In addition, the Potency in assay [13] is 70 µM (active). Moreover, the call in assay [16] was inactive.

Values taken from PubChem BioAssay (Tox21).
